Data reported in PubChem BioAssay AID588765 (NMMLSC, 2011).
Several values for one entry are separate records, joined by “and”; a condition that tells them apart may be missing. Identical values can stand only once. The whole screen tested about 1,100 compounds, of which fewer than 10 were called active.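 How the source made its calls: active means percent response below a set limit in fluorescence channel 1 and below 50% in channel 8; inactive means the rest.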 A selection follows.

test: fluorescent artefacts in FAP flow readout – cell-based, FAP fluorogen, flow cytometry, cherry pick 1, artefact control for beta2AR agonist internalization project, confirmation (AID 588765); conditions: Am2.2 cells, fluorescence counterscreen, at 10 µM, stronger effect = lower value; percent response FL8: measured here: FL8 channel fluorescence;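 further: low percent response here flags compound autofluorescence meaning a false positive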

Structure (SMILES)	percent response FL1	percent response FL8
O=C1C(=O)N(CC2COc3ccccc3O2)c2ccccc21 (configuration not stated)	108% (inactive)	112%
COc1ccc(-n2nc3c(N4CCC(C(=O)NCc5ccccc5)CC4)nnc(C)c3c2C)cc1	130% (inactive)	115%
CCCOc1ccc(C(=O)C(CCC(CNCC)C(=O)c2ccc(OCCC)cc2)CNCC)cc1 (configuration not stated)	82.8% (inactive)	76.7%
O=C(NCCCn1ccnc1)C1CCCN(S(=O)(=O)c2cc(Cl)ccc2Cl)C1 (configuration not stated)	8.86% (inactive)	109%
COc1cc(C#Cc2ccc3cc(CCCO)oc(=O)c3c2)cc(OC)c1	92.6% (inactive)	102%
CCCCCCCCCCOC(=O)Cn1c(COc2ccc(C)cc2)[n+](C)c2ccccc21	120% (inactive)	113%
CC(=O)c1ccc(NC(=O)c2ccc3c(Cl)c4c(nc3c2)CCCC4)cc1	52.7% (inactive)	89.7%
CCOC(=O)c1ccc(NC(=O)Cn2nnc(-c3ccc(C)cc3)n2)cc1	12.2% (inactive) and 8.97% (inactive)	98.7% and 110%
O=S(=O)(Nc1ccc2[nH]ncc2c1)c1ccccc1Cl	86% (inactive)	87.7%
COc1ccc(C(CCNCc2ccccc2F)c2ccc(F)cc2)cc1 (configuration not stated)	101% (inactive)	110%
Cc1cc(S(=O)(=O)N2CCOCC2)ccc1OCC(=O)Nc1cccc(C(F)(F)F)c1	97.5% (inactive)	108%
CC(CCc1ccccc1)NCC(O)c1cccc([N+](=O)[O-])c1 (configuration not stated)	120% (inactive)	128%
CCOc1ccc(NC(=O)COc2ccc(S(=O)(=O)N3CCCC3)cc2)cc1	109% (inactive)	101%
CCCN(CCc1ccccc1)C1CCc2c(O)cccc2C1 (configuration not stated)	103% (inactive)	98.5%
Oc1ccc(N=Cc2sc3ccccc3c2Cl)cc1	99.5% (inactive)	93.9%
O=C(Nc1ccc2c(c1)OCCO2)C(c1ccc(F)cc1)N1CCCCC1 (configuration not stated)	114% (inactive)	111%
CSc1ccc(CCNC(=O)C2CCN(c3nnc(-n4cccc4)s3)CC2)cc1	45.7% (inactive)	94.2%
N#Cc1cccc(NC(=O)COC(=O)c2ccccc2C(=O)c2ccc(Cl)c([N+](=O)[O-])c2)c1	100% (inactive)	89%

Structure (SMILES)	percent response FL1	percent response FL8
CC(=O)Nc1ccc(CN2CCC(Oc3ccc(C(=O)N4CCCC4)cc3)CC2)cc1	109% (inactive)	109%
COc1ccc(S(=O)(=O)N2CCCC(C(=O)Nc3ccc(NC(=O)c4ccccn4)cc3)C2)cc1 (configuration not stated)	45.3% (inactive)	95.6%
CC(=O)Nc1ccc(Nc2c3ccccc3nc3ccccc23)cc1	68.8% (inactive)	126%
C=CCNC(=S)N/N=C/c1ccc(C)s1	100% (inactive)	93.3%
CCN1CCC2(CC1)N=C(c1ccc(F)cc1)C(=S)N2C(=O)c1ccc(C)cc1	98.4% (inactive)	96.3%
Cc1ccc(Cl)cc1NC(=O)CN1CCN(S(=O)(=O)N2CCOCC2)CC1	99.8% (inactive)	93.1%
CSc1ccc(CNC(=O)c2ccc(NC(=O)C3=CSCCO3)cc2)cc1	16.2% (inactive)	99.4%
Cc1ccc(Sc2cc(N3CCOCC3)nc(-c3ccccc3)n2)cc1	29.8% (inactive)	111%
COc1ccc(OC)c(NC(=O)c2sc3nc(C)cc(C)c3c2N)c1	45.6% (inactive)	111%
CC(=O)c1cccc(NC(=O)COc2ccc(S(=O)(=O)N3CCOCC3)cc2)c1	112% (inactive)	104%
CCOc1ccccc1N1C(=O)CC(Sc2nccc(C)n2)C1=O (configuration not stated)	100% (inactive)	97.2%
O=C(C1CCN(c2nnc(-n3cccc3)s2)CC1)N1CCc2ccccc2C1	128% (inactive)	104%
COc1ccc2c(c1OC)C(=O)OC2Nc1nc(-c2ccccc2)cs1 (configuration not stated)	104% (inactive)	92.1%
OC(CNCc1ccc(Cl)c(Cl)c1)c1ccccc1 (configuration not stated)	106% (inactive)	113%
COc1ccc(OC)c(S(=O)(=O)N(C)CC(=O)N2CCN(c3ccccc3)CC2)c1	95.4% (inactive) and 98.5% (inactive)	99.7% and 105%
CCOc1ccccc1NC(=O)COc1ccc(S(=O)(=O)N2CCCC2)cc1	110% (inactive)	107%
COc1ccc(-c2ccnc(SCC(=O)N3CCOCC3)n2)cc1	103% (inactive)	100%
Cc1ccc(OCC(=O)Nc2ccc(-c3nc4ncccc4o3)cc2)cc1	13.3% (inactive) and 14.1% (inactive)	113% and 112%
